Laboratory results: PubChem BioAssay (NCI)
This is part of a sample that, as a whole, favours compounds with a hit. Of some 79,000 tested, about 15% had one in any assay. Activity calls are given as the source filed them. Rule as the data show it: active = growth inhibition above about 70%; inactive = the rest.

What was measured:
[1] = NCI Yeast Anticancer Drug Screen. Data for the rad50 strain (AID 155);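 also: 0% = growth of vehicle-only cultures of the same strain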; settings: S. cerevisiae rad50 strain growth inhibition; at 50.0 µM; stronger effect = higher value
Method in brief: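 A DNA repair-deficient yeast mutant serves as the test organism; compound-induced growth inhibition is calculated against vehicle-treated cells.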

[2] = NCI Yeast Anticancer Drug Screen. Data for the mec2-1 strain (AID 157); settings: S. cerevisiae mec2-1 strain, at 50.0 µM, stronger effect = higher value
Method in brief: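 Test agents were screened against the mec2-1 yeast strain, with defined DNA repair or cell cycle alteration. Growth was scored as inhibition against vehicle-only controls.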

[3] = NCI Yeast Anticancer Drug Screen. Data for the sgs1 mgt1 strain (AID 161);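 also: 0% = growth of cultures given vehicle only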; settings: S. cerevisiae sgs1 mgt1 strain, at 50.0 µM, stronger effect = higher value
Method in brief: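 Read-out: growth inhibition vs vehicle controls. Cells: mutant yeast strain deficient in DNA damage repair.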

[4] = NCI Yeast Anticancer Drug Screen. Data for the cln2 rad14 strain (AID 165);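 also: 0% = growth equal to vehicle treated cultures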; settings: S. cerevisiae cln2 rad14 strain, at 50.0 µM, stronger effect = higher value
Method in brief: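 Growth of compound-exposed yeast (cln2 rad14 genotype) measured and expressed as inhibition relative to vehicle.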

[5] = NCI Yeast Anticancer Drug Screen. Data for the bub3 strain (AID 167); settings: S. cerevisiae bub3 mutant strain, at 50.0 µM, stronger effect = higher value
Method in brief: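 Inhibition values come from growth of compound-treated mutant yeast normalised to vehicle-treated controls.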

[6] = NCI Yeast Anticancer Drug Screen. Data for the mlh1 rad18 strain (AID 175); settings: S. cerevisiae mlh1 rad18 strain growth inhibition; at 50.0 µM; stronger effect = higher value
Method in brief: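 In this whole-cell yeast screen, a strain with altered DNA damage repair is challenged with compound, and its growth is measured against matched vehicle-treated controls.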

Measured: growth inhibition

CCC(/C=C\C(C)=O)CC
inactive: [1] -28.3% | [2] -25.2% | [3] -27.6% | [4] 5.35% | [5] -10.6% | [6] -12.8%

CC(=O)Nc1ccc(C(=O)c2ccc(S(=O)(=O)Nc3ccccc3)cc2)cc1
inactive: [1] 6.5% | [2] -9.15% | [3] 5.55% | [4] 16.9% | [5] 6.05% | [6] -14.4%

C=C1SC(=Nc2c(C)cccc2C)N(c2nc(Cl)nc(Cl)n2)C12CCCCC2
inactive: [1] 21% | [2] -8.75% | [3] 11.2% | [4] 19.1% | [5] 10.9% | [6] 14.1%

CCCCCC/C=C\CCCCCCCCCc1cc(O)cc(OC)c1O
inactive: [1] -8.55% | [2] 4.45% | [3] -5.65% | [4] -9.8% | [5] -33.2% | [6] 13.2%

CC(C)N(C(=O)c1ccccc1)C(C)C
inactive: [1] 20.2% | [2] 26.2% | [3] 29.4% | [4] -20.1% | [5] -7.35% | [6] 2.35%

NC(CO)(CO)c1ccccc1
inactive: [1] 34.4% | [2] 13.1% | [3] 10.5% | [4] 20% | [5] 17.5% | [6] 29.9%

CC(C)c1ncc([N+](=O)[O-])n1C
inactive: [1] -13.2% | [2] 2.9% | [3] -16.6% | [4] -30.1% | [5] 6.15% | [6] 8.75%

CCN(CC)CCCC(C)NC(=S)N/N=C(\C)c1ccccn1 (centres undefined)
inactive: [1] 60.6% | [2] 47.6% | [3] 41% | [4] 11.2% | [5] 29.1% | [6] 42.7%

NNc1ncccn1
inactive: [1] 6.45% | [2] -1.15% | [3] 31.4% | [4] -3.35% | [5] -10% | [6] -0.75%

C#CC(O)c1ccccc1 (centres undefined)
inactive: [1] -2.4% | [2] -15.3% | [3] 13.1% | [4] -11.6% | [5] 0.9% | [6] -0.65%

CCCNS(=O)(=O)c1ccc(Cl)cc1
inactive: [1] 20.1% | [2] -2.9% | [3] -0.45% | [4] 1.55% | [5] -4.75% | [6] -3.7%

CCOP(=O)(OCC)/C(=C\N1C(=O)CC(=O)NC1=S)C(=O)OC
inactive: [1] -29.9% | [2] -31.4% | [3] -18.9% | [4] 7.6% | [5] -6.45% | [6] -5.55%

NNc1ncnc2nc[nH]c12
inactive: [1] -20.4% | [2] -9.65% | [3] -14.3% | [4] -44.7% | [5] -15.9% | [6] -19.4%

C=CC(C)(C)n1cc(C2=C(O)C(=O)C(c3cn(C(C)(C)C=C)c4ccccc34)=C(O)C2=O)c2ccccc21
inactive: [1] -1.6% | [2] -26.6% | [3] -2.3% | [4] 4.7% | [5] -18.8% | [6] -13.4%

Nc1c(Br)cc(O)c2c1C(=O)c1ccccc1C2=O
inactive: [1] -11.6% | [2] -3.5% | [3] 8.55% | [4] 7% | [5] 26.9% | [6] 10.5%

O=C1C=C(c2ccccc2)C(O)(c2ccccc2)C1 (centres undefined)
inactive: [1] 15.1% | [2] 6.85% | [3] 6.75% | [4] 5.1% | [5] 11.4% | [6] 6.15%

Oc1cc2ccccc2c(-c2c(O)c(O)cc3ccccc23)c1O
active: [1] 89.5% | [2] 85% | [3] 83.7% | [4] 83.6% | [5] 87% | [6] 91.7%

COc1ccc(/C=C\C(=O)/C=C/c2ccc(OC)cc2)cc1
inactive: [1] -11.9% | [2] 7.05% | [3] 1.5% | [4] -14.4% | [5] -3.35% | [6] 0%

O=C(c1ccc(Cl)cc1)N1CCCCC1
inactive: [1] 1.05% | [2] 2.85% | [3] -17.6% | [4] -0.65% | [5] -7.15% | [6] -5.8%

COC1OC(C(COC(C)=O)OC(C)=O)C(OC(C)=O)C(OC(C)=O)C1OC(C)=O (centres undefined)
inactive: [1] 13.8% | [2] 1.75% | [3] 4.35% | [4] -46.5% | [6] -14.8%

CCN(C(C)=O)c1ccc([N+](=O)[O-])cc1
inactive: [1] -11.9% | [2] -1.65% | [3] 2% | [4] -41.8% | [6] -13.7%

c1ccc2c(NCCCN3CCN(CCCNc4c5ccccc5nc5ccccc45)CC3)c3ccccc3nc2c1
inactive: [1] 23.9% | [2] 4.6% | [3] 11.1% | [4] -0.25% | [6] 14.9%

O=C(O)Cc1ccccn1
inactive: [1] -29.4% | [2] -49.1% | [3] -1.75% | [4] 14.1% | [6] -2.25%

CCOS(=O)(=O)c1ccc([N+](=O)[O-])cc1
inactive: [1] 7.35% | [2] 5.95% | [3] 4.5% | [4] 5.15% | [6] 5.8%

CCCCOC(=O)c1ccccc1O
inactive: [1] 9.35% | [2] -0.8% | [3] -13.8% | [4] -3.05% | [5] 0.85% | [6] 20.5%

CCC(C)C1CCC(O)CC1 (centres undefined)
inactive: [1] 30.8% | [2] 9.55% | [3] 9.15% | [4] 21.5% | [5] 24.2% | [6] 18.9%

O=C(CCCl)OCCOc1ccccc1
inactive: [1] -9.85% | [2] 4.3% | [3] -15.1% | [4] 21.9% | [6] 6.55%

CCCCCCCCCc1ccc(OC(C)=O)cc1
active: [1] 99.3% | [2] 97.2% | [4] 98% | [6] 98.4%
inactive: [3] 42.2%

OC(CCN1CCCCC1)(c1ccccc1)c1ccccc1
inactive: [1] -29.6% | [2] -21.9% | [3] -41.5% | [4] 16.4% | [6] -18.4%

CC(C)N1CC(=O)N2CSCC2C1=O (centres undefined)
inactive: [1] 14.1% | [2] 8.3% | [3] 9.8% | [4] -6.85% | [5] 13.1% | [6] 3.25%

C#CCSc1nnnn1-c1ccccc1
inactive: [1] -0.6% | [2] -19.9% | [3] 22.2% | [4] 19.4% | [6] 12.4%

CC(=O)[C@@]1(O)CC[C@H]2[C@@H]3CC[C@@H]4CC(=O)CC[C@]4(C)[C@H]3[C@@H](O)C[C@@]21C
inactive: [1] -19.9% | [2] -1.9% | [3] -3% | [4] -51.6% | [6] -13.5%

Cc1cc2c(C(C)C)c(O)c(O)c(C=Nc3ccccc3[N+](=O)[O-])c2c(O)c1-c1c(C)cc2c(C(C)C)c(O)c(O)c(C=Nc3ccccc3[N+](=O)[O-])c2c1O
inactive: [1] -13.9% | [2] -19.6% | [3] -19.6% | [4] -21.8% | [6] -2.3%

Cc1cc(CC(=O)NCCO)n(CCO)c(=O)c1
inactive: [1] -7.85% | [2] -21.5% | [3] 6.55% | [4] 6.25% | [5] -2.7% | [6] -2.9%

CN(C(=S)S(=O)(=O)C12CC3CC(CC(C3)C1)C2)c1ccccc1
inactive: [1] 28.8% | [2] 4.7% | [3] 4.35% | [4] -11.5% | [6] -24.9%

O=C(Nc1c(Cl)cc(Cl)cc1Cl)ON=C1CCCCC1
inactive: [1] 1.2% | [2] -19% | [3] 11.1% | [4] 12.9% | [6] 3.6%

COc1cc(-c2ccc(NC(=O)CC(C)=O)c(OC)c2)ccc1NC(=O)CC(C)=O
inactive: [1] -17.8% | [2] -26.6% | [3] -3.35% | [4] -5.3% | [6] -14%

CC1(c2ccccc2)CO1 (centres undefined)
inactive: [1] -2.8% | [2] -21.4% | [3] -7.85% | [4] -11.1% | [6] 4.3%

C1=NCCc2ccccc21
inactive: [1] 0.55% | [2] 3% | [3] -8.25% | [4] -19.9% | [5] 2.05% | [6] 15.2%

Nc1ncnc2c1ncn2C1OC(CO)C2OC21 (centres undefined)
inactive: [1] -12.6% | [2] -7.85% | [3] 2.05% | [4] 12.5% | [6] -30.4%

Nc1cc(N)ncn1
inactive: [1] -1.3% | [2] -18.9% | [3] 3.6% | [4] 22.5% | [6] 26.7%
